# Laboratory results published in PubChem BioAssay (NCI).
# Several values for one entry are separate records, joined by “and”; a condition that tells them apart may be missing. Identical values can stand only once. Compounds without any hit were thinned out: in the full panel of roughly 83,000, 20% have a hit.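 For each line, cells grew in 96-well plates with the test compound present at a single concentration for 48 hours.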 Values without a mark were called inactive. Activity calls are given as the source filed them. How the source made its calls: active means growth percent below 10; inactive means the rest.
# Test system: SR leukemia
# Assay: NCI-60 one-dose screen, 48 h (100 = growth as untreated, 0 = no growth, -100 = all killed)
# Conditions: 10 µM unless noted
row,Structure (SMILES),growth
1,CC(=O)C(=Cc1ccc(C=C(C(C)=O)C(C)=O)cc1)C(C)=O,6.26% (active)
2,N#CSCc1ccc(CSC#N)c(Cl)c1,6.77% (active)
3,Nc1nc(N)c2nc(CNc3ccc(C(=O)NC(CCC(=O)O)C(=O)O)cc3)cnc2n1 (configuration not stated),15.1% and 40.2%
4,CCOC(=O)/C=C/c1ccc([N+](=O)[O-])o1,16.2%
5,Cc1cc(C(C)(CC(C)C)c2ccc(O)c(C)c2)ccc1O,94.6%
6,Nc1nc(N)c2c(ccc3c2ccn3Cc2cccc([N+](=O)[O-])c2)n1,110%
7,O[C@H]1[C@H]2c3cc4c(cc3CN3CCC(=C[C@@H]1O)[C@H]23)OCO4,32.7%
8,CNc1ccc(N)cc1,119%
9,CC(=O)Nc1cccc2cc(O)ccc12,108% and 107% and 99.6%
10,CC1OC(OC2C(OC3CCC4(C)C(CCC5(C)C4CC=C4C6CC(C)(C)CCC6(CO)C(O)CC45C)C3(C)C)OC(C(=O)O)C(OC3OC(COC4OC(CO)C(O)C(O)C4O)C(O)C(O)C3O)C2O)C(O)C(O)C1O (configuration not stated),-44.2% (active)
11,CN(C)c1ccc(N=Nc2cccc3ccccc23)cc1,111%
12,CC1OC2CC(=O)OC2C2=C1C(=O)c1c(O)cccc1C2=O (configuration not stated),-30% (active)
13,O=C1c2ccccc2C(=O)c2sc(Nc3ccc(Cl)cc3)nc21,4.26% (active)
14,N#CSCC(=O)c1ccc(Cl)cc1,69.9%
15,Cn1c2c(c3ccccc31)CCN1C[C@@H]3CCCC[C@H]3C[C@@H]21,14.1%
16,Oc1c(Br)cc(Cl)cc1C(c1cc(Cl)cc(Br)c1O)C(Cl)(Cl)Cl,28.5%
17,N#CSCc1ccc(Cl)c(CSC#N)c1,8.52% (active)
18,O=C1OCc2cccc3cccc1c23,93.1%
19,O=C(O)C1C2CC3C(OC(=O)C31)C2Br (configuration not stated),97.3% and 101%
20,Nc1ccc(SSc2ccc(N)cc2)cc1,104%
21,CCC1OC(OC)C=CC1=O (configuration not stated),81.5%

# Test system: RPMI-8226 leukemia
# Assay: as above
# Conditions: 10 µM unless noted
row,Structure (SMILES),growth
1,CN(C)CCOc1ccc2c(c1)C(=O)/C(=C\c1ncc([N+](=O)[O-])n1C)C2,9.88% (active)
2,CC(=O)C(=Cc1ccc(C=C(C(C)=O)C(C)=O)cc1)C(C)=O,2.05% (active)
3,N#CSCc1ccc(CSC#N)c(Cl)c1,41.9%
4,Nc1nc(N)c2nc(CNc3ccc(C(=O)NC(CCC(=O)O)C(=O)O)cc3)cnc2n1 (configuration not stated),60.7% and 55%
5,CCOC(=O)/C=C/c1ccc([N+](=O)[O-])o1,74.7%
6,Cc1cc(C(C)(CC(C)C)c2ccc(O)c(C)c2)ccc1O,86.3%
7,Nc1nc(N)c2c(ccc3c2ccn3Cc2cccc([N+](=O)[O-])c2)n1,19.4%
8,O[C@H]1[C@H]2c3cc4c(cc3CN3CCC(=C[C@@H]1O)[C@H]23)OCO4,23.1%
9,CN1c2ccccc2C(C)(C)C12C=Cc1cc(O)ccc1O2 (configuration not stated),-22.8% (active)
10,CN(Cc1cnc2nc(N)nc(N)c2n1)c1ccc(C(=O)NC(CCC(=O)O)C(=O)O)cc1 (configuration not stated),37.3%
11,CCOc1ccc(-c2nc3ccc(-c4nc5ccc(N6CCN(C)CC6)cc5[nH]4)cc3[nH]2)cc1,-4.63% (active)
12,CC(=O)Nc1cccc2cc(O)ccc12,120% and 112% and 106%
13,CC1OC(OC2C(OC3CCC4(C)C(CCC5(C)C4CC=C4C6CC(C)(C)CCC6(CO)C(O)CC45C)C3(C)C)OC(C(=O)O)C(OC3OC(COC4OC(CO)C(O)C(O)C4O)C(O)C(O)C3O)C2O)C(O)C(O)C1O (configuration not stated),-23.5% (active)
14,CCCCCCC(C)c1ccccc1O (configuration not stated) (tested in a mixture with another compound),95.6%
15,CC1(C)CC([P+](c2ccccc2)(c2ccccc2)c2ccccc2)=NN1,16.2%
16,CN(C)c1ccc(N=Nc2cccc3ccccc23)cc1,72.5%

row,Structure (SMILES),growth
1,CN(C)c1ccc(C(=C2C=CC(=[N+](C)C)C=C2)c2ccc(N(C)C)cc2)cc1 (tested in a mixture with another compound),-52.6% (active)
2,CC1OC2CC(=O)OC2C2=C1C(=O)c1c(O)cccc1C2=O (configuration not stated),-9.64% (active)
3,O=C1c2ccccc2C(=O)c2sc(Nc3ccc(Cl)cc3)nc21,7.64% (active)
4,N#CSCC(=O)c1ccc(Cl)cc1,45.6%
5,Cn1c2c(c3ccccc31)CCN1C[C@@H]3CCCC[C@H]3C[C@@H]21,16.7%
6,Cc1ccc(C(=Nc2ccccc2)N=P(c2ccccc2)(c2ccccc2)c2ccccc2)cc1,-38.6% (active)
7,CC1SC(=S)N(c2ccc(Cl)cc2)C1=O (configuration not stated),94.8% and 79.6%
8,N#CSCc1ccc(Cl)c(CSC#N)c1,23.9%
9,O=C1OCc2cccc3cccc1c23,100%
10,O=C(O)C1C2CC3C(OC(=O)C31)C2Br (configuration not stated),102% and 106%
11,Nc1ccc(SSc2ccc(N)cc2)cc1,102%
12,CCCCCCCCCCCCCCCCN(CC)CC,-60.1% (active)
13,O=C1NC(=O)/C(=C/C=C/c2ccccc2)S1,38.8%
14,CCCCCCCCCCCCCCCC[N+](C)(CCO)Cc1cnc[nH]1 (configuration not stated),-58.3% (active)
15,CCC1OC(OC)C=CC1=O (configuration not stated),110%
